Drawing on PubChem BioAssay, this text covers composite z-score and z-score for 5 molecules.

Assay [1] is described as follows: binders of probe aFSTL3 on microarray, primary screen, stem cell growth factor project, biochemical, small-molecule microarray, fluorescence 635/667 (AID 1064).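 Note: measures binding of the biotinylated anti-FSTL3 antibody to printed compounds.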 Particulars: higher = more signal.
A short description of assay [2]: binders from COS7 lysate, DM2A8 probe, primary screen, torsin A project, cell lysate, small-molecule microarray, fluorescence 635/667 (AID 1065). Particulars: higher = more signal, COS7 lysate expressing mutant human TOR1A.
Assay [3] in a line: binders of probe aFGF2 on microarray, primary screen, stem cell growth factor project, biochemical, small-molecule microarray, fluorescence 635/667 (AID 1067).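 Note: measures binding of biotinylated aFGF2 protein to printed compounds on slides; z-score merges feature fluorescence and signal-to-noise across triplicate slides.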 Particulars: higher = more signal.
Assay [4] in a line: binders of probe aFGF10 on microarray, primary screen, stem cell growth factor project, biochemical, small-molecule microarray, fluorescence 635/667 (AID 1071).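 Note: score merges 667 nm spot intensity and signal to noise from triplicate slides.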 The conditions noted are these: higher = more signal.
In assay [5] the target is Neurogenic locus notch homolog protein 2 (Homo sapiens) (UniProt Q04721). The assay can be described thus: Notch2 binders on small-molecule microarrays, primary screen, biochemical, small-molecule microarray, 635 nm fluorescence, stem cell growth factors (AID 1073). The conditions noted are these: Notch2 binding, higher = more signal.
Assay [6] deals with Pro-neuregulin-1, membrane-bound isoform (Homo sapiens) (UniProt Q02297). Nature of the assay: NRG1 binders on small-molecule microarrays, primary screen, psychiatric disease protein project, biochemical, small-molecule microarray, fluorescence 635/667 (AID 1075).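 Note: score combines 667 nm spot fluorescence with signal to noise.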 Particulars: NRG1 binding, 635 nm fluorescence, higher = more signal.
Assay [7] relates to Neuregulin-1 EGF-like domain. Nature of the assay: binders of neuregulin-1 EGF-like domain, primary screen, biochemical, small-molecule microarray, 635 nm fluorescence (AID 1081).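 Note: binding of the protein to compounds printed on small-molecule microarray slides.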 Particulars: small-molecule microarray binding, higher = more signal.
The nature of assay [8]: FRG1 promoter luciferase signal modulators, primary screen, FRG1 inhibition for FSHD, cell-based, C2C12 myotubes, firefly/Renilla luciferase, luminescence (AID 1084). The conditions noted are these: higher = more signal, called active from +8 up or from −8 down.
Assay [9] can be described thus: binders of probe aFST on microarray, primary screen, stem cell growth factor project, biochemical, small-molecule microarray, fluorescence 635/667 (AID 1086).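 Note: score merges 667 nm fluorescence with signal-to-noise of each printed compound spot.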 The conditions noted are these: higher = more signal.
Assay [10] in a line: binders of probe aHhip on microarray, primary screen, stem cell growth factor project, biochemical, small-molecule microarray, fluorescence 635/667 (AID 1087).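 Note: score merges spot fluorescence at 667nm with spot signal to noise ratio.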 The conditions noted are these: higher = more signal.
Assay [11] concerns PRMT1 (protein arginine N-methyltransferase 1). The assay can be described thus: PRMT1 binders on small-molecule microarrays, primary screen, biochemical, small-molecule microarray, 635 nm fluorescence (AID 1088).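 Note: binding of Prmt1 protein to compounds spotted on small-molecule microarray slides.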 Particulars: small-molecule microarray binding, higher = more signal.
Assay [12] in a line: yeast growth modulation, basal conditions, primary screen, YJM789 clinical isolate, OD600, 24 h (AID 1089).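 Note: growth of clinical yeast isolate S. cerevisiae YJM 789 seeded 1000 cells per well; test concentration not given here.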 The conditions noted are these: S. cerevisiae YJM789 growth, higher = more signal, called active from +8 up or from −8 down.
The nature of assay [13]: fission yeast growth modulation, primary screen, strain 972, OD600, 24 h, no modulator (AID 1090).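 Note: basal condition with compound alone and no growth modifier present; test concentration not given here.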 Particulars: S. pombe 972 growth, higher = more signal, called active from +8 up or from −8 down.
Assay [14] is described as follows: S. cerevisiae growth modulation with rapamycin, primary screen, strain BY4716, OD600, 96 h (AID 1091). Note: test concentration not given here. The conditions noted are these: higher = more signal, called active from +8 up or from −8 down.
Assay [15] addresses Torsin-1A-interacting protein 2 (Homo sapiens) (UniProt Q8NFQ8). Nature of the assay: LULL1 binders on small-molecule microarray, primary screen, cell lysate, human LULL1 lysate, 635/667 nm fluorescence (AID 1092).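 Note: probe is lysate of COS7 cells overexpressing human LULL1; score merges per-feature 667 nm fluorescence with signal-to-noise.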 The conditions noted are these: hLULL1 lysate binding, 635 nm fluorescence, higher = more signal.
The nature of assay [16]: E. coli growth modulation, two-sided OD650, primary screen, E. coli filamentation project, strain DRC41, 24 h (AID 1093).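 Note: MC1000 strain lacking acrAB efflux and sulA so SOS filamentation is blocked; test concentration not given here.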 Particulars: OD650, 24 h, higher = more signal, called active from +8 up or from −8 down.
The nature of assay [17]: small-molecule microarray binders of probe aLefty2, primary screen, biochemical, biotinylated probe, 635/667 nm fluorescence (AID 1094).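 Note: score merges spot fluorescence near 667 nm with spot signal-to-noise ratio.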 The conditions noted are these: higher = more signal.
For assay [18], the system named is Noggin (protein binding on small-molecule microarray). The assay can be described thus: Noggin binders on small-molecule microarray, primary screen, biochemical, 635/667 nm fluorescence (AID 1095).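 Note: score merges 667 nm feature fluorescence with signal to noise over triplicate slides.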 The conditions noted are these: 635 nm fluorescence, higher = more signal.
Assay [19] addresses Neurogenic locus notch homolog protein 3 (Homo sapiens) (UniProt Q9UM47). Nature of the assay: NOTCH3 binders on small-molecule microarray, primary screen, biochemical, 635/667 nm fluorescence (AID 1096). The conditions noted are these: NOTCH3 binding, 635 nm fluorescence, higher = more signal.
Assay [20] can be described thus: small-molecule microarray binders of probe aEGFR, primary screen, biochemical, biotinylated probe, 635/667 nm fluorescence (AID 1097).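 Note: probe is a biotinylated anti-EGFR antibody binding compounds printed on slides; score combines fluorescence near 667 nm and signal to noise of each spot.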 The conditions noted are these: higher = more signal.

Molecules are shown by their SMILES. Activity calls are given as the source filed them.

Chain of Torsin-1A-interacting protein 2 (Homo sapiens) (Q8NFQ8 whole entry, looked up): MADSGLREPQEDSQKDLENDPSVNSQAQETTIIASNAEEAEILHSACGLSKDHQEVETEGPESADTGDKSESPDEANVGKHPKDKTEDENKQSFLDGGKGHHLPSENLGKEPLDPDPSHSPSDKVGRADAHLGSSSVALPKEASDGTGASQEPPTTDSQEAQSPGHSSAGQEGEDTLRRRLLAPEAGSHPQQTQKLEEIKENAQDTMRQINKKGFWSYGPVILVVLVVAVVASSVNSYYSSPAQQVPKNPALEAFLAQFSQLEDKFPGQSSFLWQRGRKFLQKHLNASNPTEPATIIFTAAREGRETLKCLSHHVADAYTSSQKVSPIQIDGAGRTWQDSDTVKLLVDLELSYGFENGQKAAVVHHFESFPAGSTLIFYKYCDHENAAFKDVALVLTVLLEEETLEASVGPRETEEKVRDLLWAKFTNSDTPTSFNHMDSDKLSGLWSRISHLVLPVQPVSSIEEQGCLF
Chain of Neurogenic locus notch homolog protein 3 (Homo sapiens) (Q9UM47 whole entry, looked up): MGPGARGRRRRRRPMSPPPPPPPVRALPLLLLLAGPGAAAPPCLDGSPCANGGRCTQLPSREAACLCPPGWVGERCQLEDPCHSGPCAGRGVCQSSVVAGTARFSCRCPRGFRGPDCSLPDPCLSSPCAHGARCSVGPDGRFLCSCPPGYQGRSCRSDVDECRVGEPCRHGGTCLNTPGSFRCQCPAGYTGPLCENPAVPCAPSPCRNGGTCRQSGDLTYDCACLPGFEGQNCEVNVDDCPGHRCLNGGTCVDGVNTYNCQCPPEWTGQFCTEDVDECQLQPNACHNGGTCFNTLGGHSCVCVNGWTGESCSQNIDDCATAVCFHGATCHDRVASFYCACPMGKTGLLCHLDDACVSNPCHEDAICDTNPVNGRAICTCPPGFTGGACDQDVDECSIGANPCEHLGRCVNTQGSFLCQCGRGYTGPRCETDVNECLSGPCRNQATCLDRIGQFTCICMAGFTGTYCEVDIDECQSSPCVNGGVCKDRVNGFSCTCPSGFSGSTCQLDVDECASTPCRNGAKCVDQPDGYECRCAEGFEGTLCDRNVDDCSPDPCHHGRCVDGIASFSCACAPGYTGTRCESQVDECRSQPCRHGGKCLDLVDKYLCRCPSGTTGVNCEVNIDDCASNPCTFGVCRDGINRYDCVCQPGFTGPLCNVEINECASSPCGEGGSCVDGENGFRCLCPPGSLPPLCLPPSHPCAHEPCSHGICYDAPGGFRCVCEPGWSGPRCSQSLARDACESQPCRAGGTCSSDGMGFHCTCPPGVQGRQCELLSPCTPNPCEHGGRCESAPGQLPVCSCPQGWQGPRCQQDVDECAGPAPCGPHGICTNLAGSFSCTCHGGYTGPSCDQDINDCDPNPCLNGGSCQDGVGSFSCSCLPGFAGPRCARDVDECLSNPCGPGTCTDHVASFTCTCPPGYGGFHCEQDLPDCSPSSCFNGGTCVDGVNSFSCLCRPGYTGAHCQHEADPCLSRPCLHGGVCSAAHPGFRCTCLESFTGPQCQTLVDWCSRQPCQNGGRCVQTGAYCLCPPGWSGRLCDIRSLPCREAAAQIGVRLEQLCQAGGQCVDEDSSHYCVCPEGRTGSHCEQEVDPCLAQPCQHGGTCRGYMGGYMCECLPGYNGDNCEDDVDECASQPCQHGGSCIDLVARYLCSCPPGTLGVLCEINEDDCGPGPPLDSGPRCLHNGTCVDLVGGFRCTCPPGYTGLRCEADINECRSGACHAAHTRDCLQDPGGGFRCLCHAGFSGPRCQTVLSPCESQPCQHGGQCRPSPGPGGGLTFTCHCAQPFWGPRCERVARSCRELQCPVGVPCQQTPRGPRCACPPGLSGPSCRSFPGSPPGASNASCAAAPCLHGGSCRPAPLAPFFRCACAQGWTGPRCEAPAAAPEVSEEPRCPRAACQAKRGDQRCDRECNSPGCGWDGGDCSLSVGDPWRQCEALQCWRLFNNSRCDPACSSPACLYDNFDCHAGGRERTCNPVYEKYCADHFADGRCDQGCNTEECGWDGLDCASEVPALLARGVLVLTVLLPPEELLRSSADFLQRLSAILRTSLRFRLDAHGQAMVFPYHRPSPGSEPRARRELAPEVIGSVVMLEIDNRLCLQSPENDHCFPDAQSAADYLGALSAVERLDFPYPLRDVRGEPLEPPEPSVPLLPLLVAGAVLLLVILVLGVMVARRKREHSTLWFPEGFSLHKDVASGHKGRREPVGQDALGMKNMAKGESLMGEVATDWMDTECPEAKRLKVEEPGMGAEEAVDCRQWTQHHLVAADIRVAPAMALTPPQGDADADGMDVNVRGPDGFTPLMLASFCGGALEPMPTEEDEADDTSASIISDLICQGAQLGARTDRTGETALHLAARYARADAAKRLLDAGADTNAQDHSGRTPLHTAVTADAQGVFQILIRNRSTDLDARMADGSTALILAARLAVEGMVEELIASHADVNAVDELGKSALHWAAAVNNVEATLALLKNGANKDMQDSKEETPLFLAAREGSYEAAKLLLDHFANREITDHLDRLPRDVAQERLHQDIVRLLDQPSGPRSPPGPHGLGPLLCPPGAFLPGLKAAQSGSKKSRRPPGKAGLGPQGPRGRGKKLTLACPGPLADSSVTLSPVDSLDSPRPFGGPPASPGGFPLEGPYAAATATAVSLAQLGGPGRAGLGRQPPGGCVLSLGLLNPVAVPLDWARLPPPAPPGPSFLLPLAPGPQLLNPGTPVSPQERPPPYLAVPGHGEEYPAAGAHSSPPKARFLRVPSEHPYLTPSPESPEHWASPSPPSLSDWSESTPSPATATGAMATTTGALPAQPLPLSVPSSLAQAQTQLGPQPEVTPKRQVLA
Chain of Pro-neuregulin-1, membrane-bound isoform (Homo sapiens) (Q02297 whole entry, looked up, the tested form may be a part, canonical isoform): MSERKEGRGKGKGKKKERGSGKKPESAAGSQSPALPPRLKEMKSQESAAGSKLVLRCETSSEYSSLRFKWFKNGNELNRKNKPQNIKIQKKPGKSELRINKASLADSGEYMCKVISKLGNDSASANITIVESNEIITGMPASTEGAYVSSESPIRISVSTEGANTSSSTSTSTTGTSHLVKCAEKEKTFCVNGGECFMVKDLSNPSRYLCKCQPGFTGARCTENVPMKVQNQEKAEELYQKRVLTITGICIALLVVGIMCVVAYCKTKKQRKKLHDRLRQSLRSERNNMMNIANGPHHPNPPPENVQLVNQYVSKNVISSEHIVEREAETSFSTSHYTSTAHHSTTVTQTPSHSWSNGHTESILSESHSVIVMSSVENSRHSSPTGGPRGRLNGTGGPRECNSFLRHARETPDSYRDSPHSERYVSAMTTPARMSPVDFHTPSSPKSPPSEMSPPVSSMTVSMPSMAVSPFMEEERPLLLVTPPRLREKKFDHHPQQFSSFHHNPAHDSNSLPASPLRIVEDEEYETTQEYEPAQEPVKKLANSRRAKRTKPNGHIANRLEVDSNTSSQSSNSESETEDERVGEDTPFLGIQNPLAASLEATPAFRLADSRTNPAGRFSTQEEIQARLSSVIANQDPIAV

As for `Cc1ccc(S[C@]2(C(=O)NCC(C)C)CC(=O)N(C(C)C)[C@@H]2c2ccc(CO)cc2)cc1`, the composite z-score in [1] was -1.02; in assay [2], -0.691; in assay [3], -0.083; in assay [4], -0.293; in assay [5], -0.625; in assay [6] it was -0.517. Also, the composite z-score was -0.0249 in assay [7]; 0.272 in assay [9]; 0.271 in assay [10]; 0.493 in assay [11]; -0.219 in assay [15]; -0.0193 in [17]. The composite z-score in assay [18] is -0.197; in assay [19] it was -0.534; in assay [20], -0.175. Further, the z-score in assay [8] is -0.781 (inactive); in assay [12], 0.588 (inactive); in assay [13], -2.12 (inactive); in assay [14], -0.942 (inactive); in assay [16], 0.538 (inactive).
As for `CCOC(=O)C[C@H]1[C@H](OC(=O)Cc2ccc3c(c2)OCO3)[C@@H](NC(=O)c2ccc3ccccc3c2)c2cc(OCCCO)ccc2N1C(=O)c1ccc2ccccc2n1`, the composite z-score in assay [1] is -0.123; in assay [2] it was 0.243; in assay [3], -0.161; in assay [4] it was 0.319; in assay [5], 0.429; in [6], 0.799. The composite z-score was 0.8 in assay [7]; 0.233 in assay [9]; -0.132 in assay [10]; 0.144 in assay [11]; 1.44 in assay [15]; -0.0865 in [17]. Further, the figures for the composite z-score in [18], in [19] and in assay [20] were 0.235, 0.808 and 0.0343, respectively. For the same molecule, the z-score was -3.68 (inactive) in [8]; -3.45 (inactive) in [12]; -3.3 (inactive) in assay [13]; -2.38 (inactive) in assay [14]; 0.135 (inactive) in assay [16].
`COc1ccc([Si](C)(C)[C@H]2[C@H](CC(=O)N(CCO)Cc3ccccc3)O[C@@]3(C(=O)N(Cc4ccc(N5CCOC5=O)cc4)c4ccccc43)[C@@H]2C)cc1`: the composite z-score in assay [1] was 0.0147; in assay [2], 0.285; in assay [3] it was -0.105; in assay [4], 0.202; in [5] it was 0.135; in assay [6], 0.869. The composite z-score in [7] is 1.01; in assay [9], -0.158; in [10], -0.0618; in assay [11], 0.92; in assay [15], 1.98; in [17] it was -0.0595. Further, the values for the composite z-score in assay [18], in assay [19] and in assay [20] were 0.821, 0.361 and -0.146, respectively. Moreover, the z-score was -2.95 (inactive) in assay [8]; 0.473 (inactive) in assay [12]; 0.273 (inactive) in assay [13]; 3.26 (inactive) in assay [14]; 1.46 (inactive) in [16].
Regarding `CO[C@H]1O[C@H](CO)[C@@H](OC(=O)Nc2ccccc2)[C@H](OC(=O)Nc2ccccc2-c2ccccc2)[C@H]1OC(=O)Nc1ccccc1-c1ccccc1`, the composite z-score in assay [1] was 0.183; in assay [2], 1.85; in assay [3], -0.0449; in [4] it was 0.567; in [5] it was 0.555; in assay [6] it was 1.31. Also, the composite z-score is 1.3 in [7]; 0.714 in assay [9]; -0.0296 in assay [10]; 1.54 in assay [11]; 2.91 in [15]; -0.0699 in [17]. Also, the figures for the composite z-score in [18], in [19] and in assay [20] were 0.764, 0.965 and -0.0978, respectively. Besides, the z-score in assay [8] was -0.114 (inactive); in [12], -2.03 (inactive); in [13], -0.674 (inactive); in [14], 1.22 (inactive); in [16] it was 1.39 (inactive).
As to `COCCOC(=O)N1C(=O)[C@@]2(c3ccccc31)[C@H](C(=O)Nc1nc3ccccc3s1)[C@H]1C(=O)O[C@H](c3ccccc3)[C@H](c3ccccc3)N1[C@@H]2c1ccc(O)cc1`, the composite z-score in [1] turned out to be 0.0605; in [2] it was 0.202; in assay [3], 0.074; in [4] it was 0.823; in assay [5], 1.44; in assay [6], 0.57. Besides, the composite z-score in assay [7] stood at 1.28; in [9], 0.442; in [10], 0.0302; in [11] it was 1.53; in [15] it was 1.76; in assay [17] it was 0.219. Further, the figures for the composite z-score in assay [18], in assay [19] and in assay [20] were 0.565, 1.1 and 0.254, respectively. In addition, the z-score in assay [8] is 2.8 (inactive); in [12] it was 3.43 (inactive); in assay [13], 1.8 (inactive); in assay [14], 8.35 (active); in assay [16], 2.9 (inactive).
